Laboratory results reported in PubChem BioAssay.

Assay: probe aLAP1 signal on lysate-treated microarray – cell lysate, small-molecule microarray, COS7 lysate, primary screen (AID 1124);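 also: lysate comes from COS7 cells expressing LAP1 and is applied at 0.3 µg/mL; score merges spot fluorescence near 667 nm with signal-to-noise over triplicate slides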
Settings: probe aLAP1, fluorescence, higher = more signal
With `CCN(CC)c1ccc(N2CC=CC34O[C@@H]5C=CCOC(=O)[C@@H]5[C@H]3C(=O)N(CCO)[C@@H]4C2=O)cc1` (stereo not given in full) the composite z-score was -0.714. Molecule `CCOC(=O)C1=CC[C@@H](c2ccccc2)N(S(=O)(=O)C[Si](C)(C)C)[C@H]1c1ccccc1` has a composite z-score of -0.203. Work on `CN(C)CCCC[C@@H]1NC(=O)[C@@H]2C[C@H](C(=O)NCc3ccc(F)cc3)[C@H](c3ccc(O)cc3)N2C1=O` yielded a composite z-score of 0.339. Molecule `C=CCOC(=O)[C@H]1[C@@H]2C(=O)O[C@@H](c3ccccc3)[C@@H](c3ccccc3)N2[C@@H](c2ccc(OCCOC(=O)[C@@H]3C[C@@H]4C(=O)N[C@@H](CC(C)C)C(=O)N4[C@@H]3c3ccc(O)cc3)cc2)[C@]12C(=O)Nc1ccc(I)cc12` has a composite z-score of 0.0414. `COCCCNC(=O)[C@@H]1c2ccccc2C(=O)N(C2CCCCC2)[C@H]1c1ccc(CO)cc1` gave a composite z-score of 0.0117. `CN(C)CCCC[C@@H]1NC(=O)[C@H]2C[C@@H](C(=O)NCc3ccc(F)cc3)[C@@H](c3ccc(O)cc3)N2C1=O` showed a composite z-score of 0.0507. For `COc1ccc(C#Cc2ccc3c(c2)[C@]2(C(=O)N3)[C@H](C(=O)Nc3nc4ccccc4s3)[C@H]3C(=O)O[C@H](c4ccccc4)[C@H](c4ccccc4)N3[C@@H]2c2ccc(OCCO)cc2)cc1`, the composite z-score was 0.816. Work on `C=CCC(OC(C)=O)[C@@H]1[C@@H](N(Cc2ccc(-c3cccc(C(F)(F)F)c3)o2)C(=O)c2cccc3ccccc23)c2cc(OCCCO)ccc2N1C(=O)c1ccc2ccccc2n1` (stereo not given in full) yielded a composite z-score of -0.202. For `C[N+](C)(C)CCCC[C@@H]1NC(=O)[C@H]2C[C@@H](C(=O)NCCCCCNC(=O)CS)[C@@H](c3ccc(O)cc3)N2C1=O`, the composite z-score was 0.361. Work on `C=CCC(OC(C)=O)[C@@H]1[C@@H](N(Cc2cccc3ccccc23)C(=O)c2cccc3ccccc23)c2cc(OCCCO)ccc2N1C(=O)Cc1ccc2ccccc2c1` (stereo not given in full) yielded a composite z-score of -0.397. With `COc1ccc(C(O)C2C=CC3C(=O)N(C)C(=O)C3N2Nc2ccc([N+](=O)[O-])cc2[N+](=O)[O-])cc1OCc1ccccc1` (stereo not given) the composite z-score was 0.53. For `COCCOC(=O)N1C(=O)[C@@]2(c3cc(C#CCC(C(=O)OC)C(=O)OC)ccc31)[C@H](C(=O)N1CCc3cc(OC)c(OC)cc3C1)[C@H]1C(=O)O[C@H](c3ccccc3)[C@H](c3ccccc3)N1[C@@H]2c1ccc(O)cc1`, the composite z-score was 0.617. For `C=CCNC(=O)[C@@H]1[C@H]2C(=O)O[C@H](c3ccccc3)[C@H](c3ccccc3)N2[C@H](c2ccc(O)cc2)[C@@]12C(=O)Nc1ccc(C#CC3(O)CCCCCC3)cc12`, the composite z-score was 0.107. Molecule `COCCOC(=O)N1C(=O)[C@@]2(c3ccccc31)[C@H](C(=O)N1CCCCCCC1)[C@H]1C(=O)O[C@H](c3ccccc3)[C@H](c3ccccc3)N1[C@@H]2c1ccc(O)cc1` has a composite z-score of 2.11. For `N#Cc1ccc(C(O)C2C=CC3C(=O)NC(=O)C3N2Nc2ccccn2)cc1` (stereo not given), the composite z-score was 0.711. In the case of `CC(C)C[C@H]1NC(=O)[C@@]23C(=O)N[C@@H](Cc4ccccc4)C2[C@H](C)[C@@]2(C)O[C@H]2C3/C=C/C/C=C\CNC(=O)[C@@H]2CCCN2C1=O` (stereo not given in full), the composite z-score is reported as 0.145. `CCCC[C@@H]1C[C@H]1[C@@H](NC(=O)Cc1ccccc1)c1ccc(Cl)cc1` gave a composite z-score of 0.323. With `NC(=O)N1C(=O)C2C(C1=O)C1C=C(CCCO)C2C(c2ccc(CN3CCCC3)cc2)N1Cc1cccc(OC(F)(F)F)c1` (stereo not given) the composite z-score was 0.0715. In the case of `CCOC(=O)C[C@H]1[C@H](OC(=O)c2ccc(C(=O)c3ccccc3)cc2)[C@@H](NC(=O)c2ccc3ccccc3c2)c2cc(OCCCO)ccc2N1C(=O)c1ccc2ccccc2n1`, the composite z-score is reported as 0.653. `O=C1NC(=O)C2C1C=CC(C(O)c1ccc(F)cc1)N2Nc1ccccn1` (stereo not given) showed a composite z-score of -0.393. Work on `COc1ccc([Si](C)(C)[C@H]2[C@H](CC(=O)N3Cc4ccccc4C[C@H]3CO)O[C@@]3(C(=O)N(Cc4cccc(N5C(=O)c6cccc7cccc5c67)c4)c4ccccc43)[C@@H]2C)cc1` yielded a composite z-score of 0.271. For `COC(=O)[C@@]1(Cc2ccccc2)[C@@H]2[C@@H](CC(=O)[C@H]2CC(=O)C(=O)N(C)C)CN1C(=O)c1ccccc1`, the composite z-score was 0.712. Molecule `COC(=O)[C@]1(CO)N=C(c2ccc(OCCCO)cc2)O[C@@H]1c1ccccc1CN=[N+]=[N-]` has a composite z-score of 0.0153. For `CC(C)CNC(=O)[C@@H]1c2ccccc2C(=O)N(C(C)C)[C@H]1c1ccc(CO)cc1`, the composite z-score was 1.25. `Cc1c(NC(=O)/C(C#N)=C/c2ccc(Cl)cc2)c(=O)n(-c2ccccc2)n1C` showed a composite z-score of 0.761. In the case of `O=C1c2ccccc2[C@](Cc2ccccc2I)(C(=O)O)[C@H](c2ccc(CO)cc2)N1Cc1ccccc1`, the composite z-score is reported as 1.05. Work on `CCC[C@@H]1C=C(C(=O)OCC)[C@H](c2ccccc2)N1S(=O)(=O)c1ccc(C)cc1` yielded a composite z-score of 1.29. `COCCOC(=O)N1C(=O)[C@@]2(c3cc(C#CCC(C(=O)OC)C(=O)OC)ccc31)[C@H](c1ccc(OCCO)cc1)N1[C@H](c3ccccc3)[C@H](c3ccccc3)OC(=O)[C@H]1[C@@H]2C(=O)N1CCCCCCC1` gave a composite z-score of 0.986. `CCOC(=O)C[C@H]1[C@H](OC(=O)c2ccc(-c3ccccc3)cc2)[C@@H](NC(=O)CC(C)C)c2cc(OCCCO)ccc2N1C(=O)Cc1ccc(OC)cc1` showed a composite z-score of 0.39. Molecule `COCCOC(=O)N1C(=O)[C@@]2(c3cc(C#CCC(C(=O)OC)C(=O)OC)ccc31)[C@H](C(N)=O)[C@H]1C(=O)O[C@H](c3ccccc3)[C@H](c3ccccc3)N1[C@@H]2c1ccc(OCCO)cc1` has a composite z-score of 0.307. `C=CCC(OC(C)=O)[C@@H]1[C@@H](N(Cc2ccc(-c3cccc(C(F)(F)F)c3)o2)C(=O)c2cccc3ccccc23)c2cc(OCCCO)ccc2N1C(=O)c1ccc2ccccc2c1` (stereo not given in full) showed a composite z-score of -0.278. Molecule `COC(=O)[C@@]1(Cc2ccccc2)[C@H]2c3cc(C(=O)N4CCCC4)n(Cc4ccc(C(F)(F)F)nc4)c3C[C@H]2CN1C(=O)c1ccccc1` has a composite z-score of 0.232. In the case of `C=CC[C@@]1(C(=O)O)N=C(c2ccc(OCCCO)cc2)O[C@@H]1c1ccccc1CN=[N+]=[N-]`, the composite z-score is reported as 0.0424. In the case of `COc1ccc([Si](C)(C)[C@H]2[C@H](CCn3cc([C@H](O)c4ccccc4)nn3)O[C@@]3(C(=O)N(C)c4c(Br)cc(C)cc43)[C@@H]2C)cc1`, the composite z-score is reported as -0.112. Molecule `CC1(C)OC[C@@]23C=C(Br)[C@@H](C[C@H]12)[C@@]1(CO1)C3=O` has a composite z-score of -0.0515.
